Measurements published in PubChem BioAssay AID504834 (National Center for Advancing Translational Sciences (NCATS), 2011).
Hit rate of the full screen: of about 320,000 compounds, about 22,000 (6.9%) were called active. Entries that show only a call come without a potency. Inconclusive results (about 27%) are left out. Calls come from the whole dose curve; as a rule, active = well fitted inhibition curve with a large enough effect; inconclusive = small, poorly fitted or top-dose-only effect, or another doubt; inactive = no such curve, though single readings can be large or run the other way. Only a selection was taken, and actives are over-represented in it overall.
Potency is the fitted concentration of half-maximal effect.

Experiment: Primary qHTS for delayed death inhibitors of the malarial parasite plastid, 96 hour incubation
Settings: P. falciparum luciferase reporter growth; series mostly up to 28.7 µM
Procedure, shortened: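 Compounds incubated with erythrocytes infected by luciferase-expressing P. falciparum (2% hematocrit, 0.05% parasitemia final) for 96 hours, 37 C in 5% CO2. Growth inhibition scored as decreased luciferase luminescence.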
For `COc1ccccc1N(CC(=O)NC1CCCC1)C(=O)C1(C)CC(=O)N=C2C=CC(C)=CN21` (stereo unspecified), the Potency was “inactive”.
For `Cc1nn(CCOc2ccc(Br)cc2)c(C)c1[N+](=O)[O-]`, the Potency was 13.1 µM (active).
In the case of `CN1CN(C)c2ccc([N+](=O)[O-])c3cccc1c23`, the Potency is reported as “inactive”.
With `CC1CN(CC(=O)NC(C)c2ccccc2)CC(C)O1` (stereo unspecified) the Potency was “inactive”.
In the case of `COc1cc(-c2nnc(NC(=O)C3=COCCO3)o2)cc(OC)c1OC`, the Potency is reported as “inactive”.
For `CCCc1nc2c(c(=O)c3ccccc3n2C)c(=O)n1C1CCCCCC1`, the Potency was 14.7 µM (active).
With `CCc1c(C)nc2cc(C)[nH]n2c1=O` the Potency was 3.7 µM (active).
With `CCc1ccc(NC(=O)CSc2nc3ccccc3c(=O)n2CCN2CCOCC2)cc1` the Potency was “inactive”.
In the case of `CCOC(CNC(=O)C(=O)NCC(c1ccco1)N1CCN(c2ccc(OC)cc2)CC1)OCC` (stereo unspecified), the Potency is reported as “inactive”.
In the case of `CC(C)(C)c1ccccc1NC(=O)CN1C(=O)NC2(CCCC2)C1=O`, the Potency is reported as “inactive”.
With `CCc1ccc(NC(=O)COC(=O)c2cccs2)cc1` the Potency was “inactive”.
In the case of `CC(C)(C)NC(=O)NCc1ccco1`, the Potency is reported as “inactive”.
In the case of `CCC1(C)Cc2c(sc3nc(SC)[nH]c(=O)c23)CO1` (stereo unspecified), the Potency is reported as 9.28 µM (active).
With `COC(=O)C1=C(Nc2ccc(OC)cc2)C=C(C)C(C(=O)OC)C1c1ccc(C)cc1` (stereo unspecified) the Potency was “inactive”.
For `CC(/C=C/C1(O)C(C)CC(=O)CC1(C)C)OC1OC(CO)C(O)C(O)C1O` (stereo unspecified), the Potency was “inactive”.
In the case of `O=C(NCC#CCSc1nnc(-c2cccc3ccccc23)o1)c1cccs1`, the Potency is reported as “inactive”.
With `Cc1nc2ccccc2c(=O)n1Cc1ccc([N+](=O)[O-])cc1` the Potency was “inactive”.
For `Cc1ccc(Cc2cnc(NC(=O)/C(C#N)=C/c3ccc(-c4cccc([N+](=O)[O-])c4)o3)s2)cc1`, the Potency was “inactive”.
For `COc1ccc(Cn2c(O)c(/C=C3/C=CC=N3)c(=O)[nH]c2=O)cc1`, the Potency was “inactive”.
With `Cc1nnc(SC(C)C(=O)Nc2ccc(S(=O)(=O)NC3CCCCC3)cc2)s1` (stereo unspecified) the Potency was “inactive”.
With `COC(=O)CN1C(=O)[C@H]2[C@@H](/C=C/c3ccccc3)N3C(=O)CN(CC4CC4)C(=O)[C@@]3(Cc3ccccc3)[C@H]2C1=O` the Potency was “inactive”.
In the case of `Cc1csc(NC(=O)CSc2nc(=O)cc(N)n2-c2ccc(F)cc2)n1`, the Potency is reported as “inactive”.
For `Cn1nc(-c2ccccc2)c2cc([N+](=O)[O-])ccc21`, the Potency was 9.28 µM (active).
In the case of `CCCCc1ccc(NC(=O)CN2C(=O)NC(Cc3ccccc3)C2=O)cc1` (stereo unspecified), the Potency is reported as “inactive”.
In the case of `CC1=C(C(=O)Nc2ccccc2)SCCO1`, the Potency is reported as “inactive”.
With `CC(=O)c1c(N2CCOCC2)nc(=S)n(-c2cc(C)ccc2C)c1C` the Potency was “inactive”.
For `COC(=O)c1ccc(/C=N/NC(=O)C(=O)N2CCCCCC2)cc1`, the Potency was “inactive”.
For `Nc1ccc(-c2nnc(-c3ccc(-c4ccccc4)cc3)o2)cc1`, the Potency was “inactive”.
In the case of `COc1ccc(C(=O)OC(C)C(=O)NC2CCCC2)cc1S(=O)(=O)N1CCOCC1` (stereo unspecified), the Potency is reported as “inactive”.
With `Cn1c2c(c(=O)n(C)c1=O)[C@@H]1c3c(ccc4ccccc34)OC[C@@H]1CO2` the Potency was “inactive”.
With `Cc1cc(=O)n2nc(N3CCCC(C(=O)NCc4cccc(Cl)c4)C3)sc2n1` (stereo unspecified) the Potency was “inactive”.
With `Cc1ccc(NC(=O)c2cnc(SCC(=O)NCC3CCCO3)n(C)c2=O)cc1` (stereo unspecified) the Potency was “inactive”.
In the case of `Cc1cc(C)cc(NC(=O)CN2C(=O)c3ccccc3C2=O)c1`, the Potency is reported as “inactive”.
For `CCOC(=O)CCc1c(C)c2ccc(OCc3nn[nH]n3)c(C)c2oc1=O`, the Potency was “inactive”.
For `CC1=CCC2C(=O)N(c3cccc(C(=O)NC(C)c4ccccc4)c3)C(=O)C2C1` (stereo unspecified), the Potency was “inactive”.
In the case of `Cc1cccn2c(=O)c(C=O)c(Nc3ccc(S(N)(=O)=O)cc3)nc12`, the Potency is reported as 5.86 µM (active).
For `Cc1ccc(NC2CCCN(C(=O)CCc3cn[nH]c3)C2)cc1C` (stereo unspecified), the Potency was “inactive”.
For `COc1ccccc1NC(=O)CSc1nnc(C)n1CC1CCCO1` (stereo unspecified), the Potency was “inactive”.
With `CN(Cc1cccs1)C(=O)CN1C(=O)c2ccccc2S1(=O)=O` the Potency was “inactive”.
With `CCc1ccc(S(=O)(=O)Nc2ccc(C)c(NS(C)(=O)=O)c2)cc1` the Potency was “inactive”.
With `Cc1cc(NC(=O)COc2ccccc2C#N)no1` the Potency was “inactive”.
With `O=C(CN1CCCCC1)Nc1ccccc1Cl` the Potency was “inactive”.
In the case of `COc1ccc(CN2CCN(C(=O)c3cc(C4CC4)nn3-c3ccccc3)CC2)cc1F`, the Potency is reported as 11.7 µM (active).
For `CCOC(=O)C1=C(C)NC2=C(C(=O)CC(C)(C)C2)C1c1ccsc1` (stereo unspecified), the Potency was 7.38 µM (active).
For `COc1ccc(N2C(=O)C3CCCN3C2c2cc(OC)c(OC)cc2OC)cc1` (stereo unspecified), the Potency was “inactive”.
In the case of `Cc1ccsc1/C=N/NC(=O)Cc1cc(=O)[nH][nH]1`, the Potency is reported as “inactive”.
For `COc1cc(OC)nc(N/N=C(\c2ccccc2)c2ccncc2)n1`, the Potency was 5.22 µM (active).
In the case of `CCC(C)n1[nH]c(=O)c2c(C)cc(C)nc21` (stereo unspecified), the Potency is reported as “inactive”.
For `CN1CCN(Cc2nc3cc(NC(=O)COc4ccc([N+](=O)[O-])cc4)ccc3n2C)CC1`, the Potency was “inactive”.
In the case of `CN(C)c1ccc(N/C=C/C(=O)C(F)(F)F)cc1`, the Potency is reported as 6.57 µM (active).
In the case of `Cc1nc(C(=O)N2CCCC(C(=O)c3ccc(Cl)cc3)C2)cs1` (stereo unspecified), the Potency is reported as “inactive”.
In the case of `CC(=O)O[C@]1(C(C)=O)CC[C@H]2[C@@H]3C=C(C)C4=CC(=O)CC[C@]4(C)[C@H]3CC[C@@]21C`, the Potency is reported as 11.7 µM (active).
For `O=c1cc(Cl)c2ccccc2n1-c1ccccc1`, the Potency was “inactive”.
With `COc1ccc(/C=C2\N=C3CCCN3C2=O)cc1` the Potency was “inactive”.
For `O=C(O)Cc1csc(NC(=O)CSc2nnnn2-c2ccc(O)cc2)n1`, the Potency was “inactive”.
For `O=C(CN1CCN(S(=O)(=O)c2cccc(Cl)c2)CC1)N1CCCCC1`, the Potency was “inactive”.
With `CC(=O)c1cc(CN2CCC(n3nccc3NC(=O)c3ccccc3Cl)CC2)cs1` the Potency was “inactive”.
For `Cn1ccsc1=NC(=O)c1cc(S(=O)(=O)N2CCOCC2)ccc1Cl`, the Potency was “inactive”.
With `Cn1c(=O)c2c(SCC(=O)N3CCOCC3)nc(C3CC3)nc2n(C)c1=O` the Potency was “inactive”.
For `CC(C)(C)OC(=O)N/N=C/c1cn(-c2ccccc2)nc1-c1cccnc1`, the Potency was 2.33 µM (active).
For `O=S(=O)(c1cccs1)N1CCN(CCOc2ccccc2)CC1`, the Potency was “inactive”.
With `COC(=O)c1cc(NC(=O)c2cccnc2)ccc1N1CCOCC1` the Potency was “inactive”.
In the case of `C/C(=N\NC(=O)c1ccccc1F)c1ccccn1`, the Potency is reported as “inactive”.
With `O=C(CCc1ccc(S(=O)(=O)N2CCOCC2)cc1)Nc1ccc2ccccc2c1` the Potency was 5.22 µM (active).
With `CNC(=O)c1ccsc1NC(=O)c1ccc(S(=O)(=O)N2CCc3ccccc32)cc1` the Potency was 11.7 µM (active).
In the case of `Cc1cccn2c(CNCC(C)Oc3cccnc3)c(C(=O)N3CCOCC3)nc12` (stereo unspecified), the Potency is reported as “inactive”.
For `CN(CC(=O)Nc1ccc(F)cc1)C(=O)c1ccc(-c2ccc(Cl)cc2)o1`, the Potency was 2.33 µM (active).
For `CCCCN(C1CCS(=O)(=O)C1)S(=O)(=O)c1ccc(C(C)C)cc1` (stereo unspecified), the Potency was “inactive”.
With `Cc1cccc(C(=O)NNC(=O)CSc2nnc(C(C)C)n2C)c1` the Potency was “inactive”.
With `CC(C)=CC(=O)Nc1nnc(-c2ccc(F)cc2)s1` the Potency was “inactive”.
In the case of `COc1cccc(NC(=O)CN(C)C(=O)CSC(=S)N2CCCC2)c1`, the Potency is reported as “inactive”.
With `O=C(COC(=O)c1cccs1)NCc1cccs1` the Potency was “inactive”.
With `Cc1ccsc1/C=C1\SC(N2CCOCC2)=NC1=O` the Potency was “inactive”.
For `O=c1[nH]c(SCc2cccc(F)c2)nc2ccccc12`, the Potency was “inactive”.
In the case of `COc1ccc(C2=NS(=O)(=O)N(C)C(C(=O)N(C)Cc3ccccc3)=C2)cc1`, the Potency is reported as “inactive”.
For `CCO[C@H]1OC(C(=O)O)=C[C@@H](C2CCCCC2)[C@@H]1CCCO`, the Potency was “inactive”.
With `Cc1ccc(C(=O)NNC(=O)C(C)Oc2ccc3ccccc3c2)o1` (stereo unspecified) the Potency was “inactive”.
For `COc1cccc(-c2ccc3c(c2)S(=O)(=O)c2cccc(C(=O)O)c2C3=O)c1OC`, the Potency was “inactive”.
In the case of `NC(=O)c1ccsc1NC(=O)COC(=O)Cc1n[nH]c(=O)c2ccccc12`, the Potency is reported as “inactive”.
In the case of `Cc1nnc(Nc2ccccc2F)s1`, the Potency is reported as “inactive”.
For `C=CCNc1ncnc2ccc(Br)cc12`, the Potency was “inactive”.
For `Cc1cc(C)cc(NC(=O)N2CCCCCCC2)c1`, the Potency was “inactive”.
For `CCCCNC(=O)CCn1nc(-c2ccc(Cl)cc2)ccc1=O`, the Potency was “inactive”.
With `Cc1ccc(C)c(CN2CCC(CNC(=O)Nc3ccc(C)c(F)c3)CC2)c1` the Potency was “inactive”.
For `Cc1ccc2cc(C#N)c(NCCNC(=S)NCCCN3CCOCC3)nc2c1`, the Potency was “inactive”.
With `CC(O)c1nc2ccccc2n1Cc1ccc([N+](=O)[O-])cc1` (stereo unspecified) the Potency was 1.85 µM (active).
For `COc1ccc(-c2oc3ncn(Cc4ccco4)c(=N)c3c2-c2ccc(OC)cc2)cc1`, the Potency was 6.57 µM (active).
With `Cc1c(NC(=O)CSCc2ccccc2)cccc1C(=O)O` the Potency was 10.4 µM (active).
For `Cc1cc(NC(=O)[C@H](C)NC(=O)c2ccco2)ccc1Br`, the Potency was “inactive”.
In the case of `COc1c(O)ccc2c1CN1CCc3cc4c(cc3C1C2)OCO4` (stereo unspecified), the Potency is reported as 3.29 µM (active).
With `Cc1ccc(C(=O)NCCN2CCOCC2)cc1C` the Potency was 7.38 µM (active).
For `CC(C)c1nc(SCC(=O)Nc2cccc(C(=O)O)c2)c2c3c(sc2n1)CCCC3`, the Potency was “inactive”.
In the case of `O=S(=O)(NCc1ccccc1Br)c1ccccc1Br`, the Potency is reported as “inactive”.
With `Cn1ccc(=NC=C(C#N)C#N)c2ccccc21` the Potency was “inactive”.
For `Cn1cc(CCC(=O)N2CCCC(C(=O)c3ccc(C(C)(C)C)cc3)C2)cn1` (stereo unspecified), the Potency was “inactive”.
With `COc1ccccc1CCCNC(=O)C1CCC(=O)N(CCN2CCOCC2)C1` (stereo unspecified) the Potency was “inactive”.
In the case of `O=C(Nc1ccccc1N1CCOCC1)c1ccncc1`, the Potency is reported as “inactive”.
In the case of `CCOc1ccc(CCNC(=O)COC(=O)C2CCN(c3ccc(C(F)(F)F)cn3)CC2)cc1OCC`, the Potency is reported as “inactive”.
For `Cc1ccc(NC(=O)CCN2C(=O)c3ccccc3C2=O)cc1C`, the Potency was “inactive”.
In the case of `CCOc1ccccc1C(=O)NCc1ccco1`, the Potency is reported as “inactive”.
In the case of `O=C(Nc1c2c(nn1-c1ccccc1)CS(=O)(=O)C2)C1CCCC1`, the Potency is reported as “inactive”.
In the case of `Cc1ccc(N(C(=O)CC2NC(=O)NC2=O)C2(C(=O)NC3CCCC3)CCCCC2)cc1` (stereo unspecified), the Potency is reported as “inactive”.
In the case of `COc1ccccc1C(=O)Nc1ccnn1C1CCN(C(=O)C(C)(C)C)CC1`, the Potency is reported as “inactive”.
For `COc1cc(CNCc2ccc(OC)c3ccccc23)cc(OC)c1OC`, the Potency was “inactive”.
In the case of `Cc1ccc(/C=N/NC(=O)CN2CCN(Cc3ccccc3)CC2)s1`, the Potency is reported as “inactive”.
In the case of `COc1ccc(C2(C)NC(=O)N(CC(=O)c3ccc4c(c3)OCO4)C2=O)cc1` (stereo unspecified), the Potency is reported as “inactive”.
